Molecules are shown by their SMILES. About 83,000 compounds went through this panel and 20% of them were active in at least one assay; those are over-represented in the sample as a whole.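 Cell lines were cultured in 96-well plates, exposed to a single compound concentration, and assessed for percent growth 48 hours later.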 Values without a mark were called inactive. Calls of active or inactive are those of the source.

The assay deals with T-47D breast. In words: NCI-60 one-dose screen, 48 h (100 = growth as untreated, 0 = no growth, -100 = all killed). Conditions: 10 µM unless noted. The protocol:
Growth inhibition of the T-47D human tumor cell line is measured as a screen for anti-cancer activity. Cells are grown in 96 well plates and exposed to the test compound for 48 hours. Compounds are tested at a single concentration, which is 10^-5 M for most compounds. The reported endpoint is percent growth (GI% or GIPRCNT), where numbers from 0 - 100% represent growth inhibition, and numbers from -100% - 0 represent cell death. For example, a value of 40 represents 60% growth inhibition. A value of 0 means no net growth occurred over the course of the experiment. A value of -40 indicates 40% of cells at the beginning of the experiment died by the end of the experiment. A value of -100 means all cells are dead at the end of the experiment.
NCI-60 Human Tumor Cell Lines Screen was performed using the standard one-dose NCI protocol, which is described in more detail at https://dtp.cancer.gov/discovery_development/nci-60/default.htm.
Compounds with GIPRCNT values below 10 were considered active. Activity score was based on GIPRCNT using the following formula: […]
Score is 0 for GIPRCNT values of 100 or above, 50 for GIPRCNT values of 0, and 100 for GIPRCNT values of -100.
For the compound `O=c1nc(N2CCOCC2)oc2c(-c3cccc4ccccc34)cccc12`, the growth is 79.7%.

Turning to `CC1(C)N=C(N)N=C(N)N1c1cccc(CCCCc2ccccc2)c1`, the growth is 18.1%.

On to `Cc1ccc(N(CC2=NCCN2)c2cccc(O)c2)cc1`, for which the growth is 98.5%.

Consider `O=S(=O)(CCN1CCOCC1)Nc1cncc(-c2ccc3ncnc(Nc4ccc(F)c(Cl)c4)c3c2)c1`, for which the growth was -17.9% (active).

For `Cc1ccc(=O)n(-c2ccc(Br)cc2F)c1`, the growth is 93.7%.

Turning to `O=S1(=O)N(CCNc2nccc(-c3c(-c4cccc(O)c4)nc4sccn34)n2)CCN1Cc1ccccc1`, the growth was 50.8%.

Take `COc1cc(C(=O)C[n+]2ccccc2)ccc1OC(C)=O`: the growth is 103%.

On to `Cc1ccc2[nH]c3nc4cccnc4c(C)c3c2c1`, for which the growth was 14.2%.

Regarding `OCc1cnccc1NC12CC3CC(CC(C3)C1)C2`, the growth is 89.4%.

Turning to `Nc1nccc2c1ccn2-c1ccc(NC(=O)c2ccc(N3CCOCC3)c(C(F)(F)F)c2)cc1`, the growth is 39%.

As to `COc1cc(NC(=O)C#Cc2ccccc2)c(OC)cc1Cl`, the growth is 71.1%.

Take `O=C(NCCNc1nccc(-c2c(-c3cccc(O)c3)nc3sccn23)n1)c1ccccc1O`: the growth is 61.8%.

In the case of `COc1ccc(-c2nn(-c3ccc(NC(=O)Nc4cc(C(F)(F)F)cc(C(F)(F)F)c4)cc3)cc2-c2ccncc2)cc1Cl`, the growth is 25.3%.

As to `C=C1C(=O)O[C@H]2[C@H]1CC/C(COC(=O)c1ccccc1)=C\CC[C@@]1(C)O[C@@H]21`, the growth is -18.7% (active).

With `CC(Cl)(CCl)CS(=O)(=O)c1ccc(Cl)cc1` (stereo not given), the growth was 113%.

With `CCC1S/C(=N\N=C(/C)c2cccs2)N(c2ccccc2)C1=O` (stereo not given), the growth was 90.6%.

Regarding `O=C1OC(N(Cc2ccc(Cl)cc2)c2ccccc2)c2ccccc21` (stereo not given), the growth is 89.2%.

Turning to `Cc1nccc2c3ccc(OCc4cn(-c5ccc(Br)cc5)nn4)cc3n(CCCc3ccccc3)c12`, the growth was 104%.

For `C=C1C(=O)O[C@H]2[C@H]1CC/C(COC(=O)c1cc(OC)c(OC)c(OC)c1)=C\CC[C@@]1(C)O[C@@H]21`, the growth is -38.7% (active).

For `O=C1c2ccccc2OC=C(c2ccccc2)N1CCCCN1CCCCC1`, the growth was 0.353% (active).

On to `COc1ccc(C(=O)Cn2cnc3c(Nc4cc(C(=O)Nc5ccc(N6CCN(CCO)CC6)cc5)ccc4C)ncnc32)cc1`, for which the growth was 91.6%.

With `O=C1C(SCCO)=C(SCCO)C(=O)N1c1ccc(-c2ccccc2)cc1`, the growth is 24%.

In the case of `CN(C)CCCOc1c(Br)cc(/C=C/C(=O)N(C)CCc2cc(Br)c(OCCCN(C)C)c(Br)c2)cc1Br`, the growth is 92.8%.

As for `CC1(C)N=C(N)N=C(N)N1c1ccc(F)c(C(F)(F)F)c1`, the growth is 91.1%.

With `CCn1cc(/C=C2\Oc3cc(OCC#N)ccc3C2=O)c2cc(OC)ccc21`, the growth is 48.4%.

For the compound `CC(=O)Nc1ccc([I+]c2ccc([N+](=O)[O-])cc2)cc1`, the growth is 68.1%.

`Cc1c(F)cccc1NC(=O)c1sc2nc3c(cc2c1N)CCCCC3`: the growth was 63.6%.

As to `COCCNC(C(=O)c1ccccc1)c1ccccc1` (stereo not given), the growth is 92.1%.

On to `O=[N+]([O-])c1ccc(NS(=O)(=O)c2cc(Cl)ccc2Cl)c2ccccc12`, for which the growth was 56%.

Turning to `CN(C)c1ccc(/C=N/N=C(N)N)cc1`, the growth is 81.9%.

As to `O=C(Cn1c2ccccc2c2ccncc21)N/N=C/c1cc(O)c(O)c(O)c1`, the growth is 98.2%.

Consider `O=C(Nc1ccc(-n2ccc3c(NC(=O)c4ccccc4)nccc32)cc1)c1cccc(C(F)(F)F)c1`, for which the growth was 58.3%.

`O=C(c1ccccc1)[C@H]1[C@@H]2CCCN2[C@]2(C(=O)Nc3ccc(F)cc32)[C@]12C(=O)Nc1ccccc12`: the growth was 65.6%.

Turning to `Oc1ccccc1/C=N/c1ccccn1`, the growth is 95.9%.

With `O=C(Cn1c2ccccc2c2ccncc21)N/N=C\c1ccc2ccccc2c1`, the growth is 35%.

For the compound `O=C(O)c1cn(C2CC2)c2cc(N3CCN(C(=O)CSc4nc(NS(=O)(=O)c5ccccc5)cc(=O)[nH]4)CC3)c(F)cc2c1=O`, the growth is 116%.

In the case of `COc1ccc2c(c1)OC(N(C(C)=O)C(C)=O)=C(C#N)C2c1ccc(F)cc1` (stereo not given), the growth was 42%.

As to `C=C1C(=O)O[C@H]2[C@H]1CC/C(COC(=O)c1ccc3ccccc3c1)=C\CC[C@@]1(C)O[C@@H]21`, the growth is -55.2% (active).

Turning to `CN1CCN(Cn2nc(-c3cc(F)c(Cl)cc3Cl)n(/N=C/c3ccc(N(C)C)cc3)c2=S)CC1`, the growth was 93.7%.

As for `COc1ccc2c(c1)nnn1c3ncccc3c(N=O)c21`, the growth is -0.214% (active).

The values above are taken from PubChem BioAssay (NCI).
